# Screens: PubChem BioAssay, National Center for Advancing Translational Sciences (NCATS)
# IL-1B inflam inh: qHTS for Inhibitors of Inflammasome Signaling: IL-1-beta AlphaLISA Primary Screen. THP-1 LPS/ATP IL-1B secretion, AlphaLISA, 16 h; hits give low values. activity change, % at 57.5 µM. hit rate 4.7% among 360,000. AID 743279, 2014; in the data active = activity change below about -50%; inconclusive = mostly about -30% to -49%; also: % is scaled to controls: 0 for no effect and ±100 for the full control effect
#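 Secreted IL-1B measured by AlphaLISA bead assay after 16 h compound exposure of THP-1 cells; compounds (final up to 57.5 uM) added 1 h before LPS (250 ng/mL) and ATP (1.25 mM) stimulation; lower signal means less secretion.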
# DRD3 antagonist: qHTS of D3 Dopamine Receptor Antagonist: qHTS; D(3) dopamine receptor (Homo sapiens), P35462; D3R cells, DiscoveRx beta-arrestin luminescence, antagonist mode; hits give low values; max response, negative = inhibition, %; hit rate 2.5% among 360,000; in the data active = max response below about -50%; inconclusive = no clear call, values can overlap the other calls; also: % is scaled to controls: 0 for no effect and ±100 for the full control effect
# Target sequence (P35462 whole entry, looked up): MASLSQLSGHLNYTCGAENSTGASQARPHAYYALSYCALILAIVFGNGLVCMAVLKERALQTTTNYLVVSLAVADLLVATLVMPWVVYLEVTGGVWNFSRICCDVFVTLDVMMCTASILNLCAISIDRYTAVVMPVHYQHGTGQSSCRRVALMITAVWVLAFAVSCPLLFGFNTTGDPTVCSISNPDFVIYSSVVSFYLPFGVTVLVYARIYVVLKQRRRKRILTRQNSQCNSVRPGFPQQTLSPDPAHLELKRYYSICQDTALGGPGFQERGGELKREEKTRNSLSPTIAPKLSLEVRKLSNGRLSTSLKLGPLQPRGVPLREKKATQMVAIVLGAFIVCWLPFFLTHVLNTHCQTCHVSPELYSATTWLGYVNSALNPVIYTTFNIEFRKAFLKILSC
#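 Cells plated overnight at 1500 cells/well, then exposed to library compounds with dopamine controls for 90 minutes at 37 degrees C. DiscoveRx reagent added for 30–60 minutes at room temperature; luminescence read, quantitative HTS format.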
# DRD3 agonist: qHTS of D3 Dopamine Receptor Agonist: qHTS; D(3) dopamine receptor (Homo sapiens), P35462; D3R DiscoveRx beta-arrestin cells, luminescence, 90 min; max activation, %; hit rate 0.58% among 410,000; in the data active = max activation above about 30%; also: 0% is about no effect
#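 Cells at 1500/well, incubated overnight, then treated with pinned compounds (dopamine as control) for 90 min at 37 degrees C. DiscoveRx reagent added for 30 - 60 minutes at room temperature; luminescence read.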
# TDP1 cell noCPT: qHTS for Inhibitors of human tyrosyl-DNA phosphodiesterase 1 (TDP1): qHTS in cells in absence of CPT. Potency, µM (highest dose often 46.2 µM), for inactives: at the highest dose activity change, negative = growth inhibition, usual class: inhibitors. hit rate 15% among 420,000. DT40 Tdp1-/- hTDP1 cells, no CPT, ATP luminescence, 48 h. AID 686978, 2013; also: potency is read from the fitted curve at half-maximal effect; % is scaled to controls: 0 for no effect and ±100 for the full control effect; nearly all actives have a fitted effect of over 55% in size
#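 Stably hTDP1-transfected Tdp1-null chicken DT40 cells were treated with library compounds minus camptothecin and grown for at least 48 hr at 37 °C, after which cellular ATP was quantified by luminescence.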
# ClpP mod: qHTS Assay for Activators of ClpP; ATP-dependent Clp protease proteolytic subunit (Bacillus subtilis (strain 168)), P80244; purified B. subtilis ClpP, FRET peptide cleavage, 20 min; Potency, µM (highest dose often 57.5 µM), inactives show at the highest dose activity change, negative = active; hit rate 1.9% among 340,000; active = well fitted falling curve with a large enough effect; inconclusive = small, poorly fitted or top-dose-only effect; inactive = no such curve, though single readings can be large or run the other way; also: potency is read from the fitted curve at half-maximal effect; the source files actives as falling curves though it sought activators and does not explain the sign; nearly all actives have a fitted effect of over 65% in size
# Target sequence (P80244 whole entry, looked up): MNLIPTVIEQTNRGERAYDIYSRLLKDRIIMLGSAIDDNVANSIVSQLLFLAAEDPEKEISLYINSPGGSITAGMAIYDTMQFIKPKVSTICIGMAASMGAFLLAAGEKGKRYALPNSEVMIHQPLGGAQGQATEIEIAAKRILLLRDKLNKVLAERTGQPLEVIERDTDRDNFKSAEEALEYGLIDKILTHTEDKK
#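 Buffer: 100 mM Tris/HCl pH8, 100 mM KCl, 0.05% low protease BSA, 2.5% glycerol, 0.01% Tween-20. ClpP 10 microg/mL final; 20 min RT; delta FRET normalized to ADEP and DMSO controls.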
# TDP1 cell CPT: qHTS for Inhibitors of human tyrosyl-DNA phosphodiesterase 1 (TDP1): qHTS in cells in presence of CPT; hit rate 12% among 420,000; Potency, µM (titrated, usually from 46.2 µM), without a hit: at the top dose activity change, negative = growth inhibition, most hits filed as inhibitors; chicken DT40 Tdp1-/-;hTDP1 cells + 20 nM CPT, ATP luminescence, 48 h; AID 686979, 2013; also: potency is read from the fitted curve at half-maximal effect; % is scaled to controls: 0 for no effect and ±100 for the full control effect; nearly all actives have a fitted effect of over 55% in size
#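 Cell growth measured by CellTiter-Glo luminescence after a minimum 48 h, 37 C compound exposure with 20 nM CPT in Tdp1-knockout DT40 cells stably expressing hTDP1, seeded 400/well; qHTS titration format.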
# Starred values were filed as active, the others as inactive; ? = inconclusive; / = not tested or not shown; ! = not active in a repeat. Only some compounds are listed: those with a hit (about 21% of all), similar ones and a draw of the others. Unless noted, calls follow the shape of the dose curve; as a rule, active = well fitted inhibition curve with a large enough effect; inconclusive = small, poorly fitted or top-dose-only effect; inactive = flat fitted curve, though single readings scatter.
SMILES,IL-1B inflam inh,DRD3 antagonist,DRD3 agonist,TDP1 cell noCPT,ClpP mod,TDP1 cell CPT
O=C(NCC(c1cccs1)N1CCOCC1)c1ccc(Cl)cc1 (configuration not stated),14,?,2,?,4%,?
Cn1c(=O)c2c(ncn2CC(=O)N2CCN(C(=O)c3ccco3)CC2)n(C)c1=O,16,7,3,6%,/,2%
Cc1csc2nc(COc3ccc(NC(=O)COc4ccccc4F)cc3)cc(=O)n12,/,/,-13,15µM*,-4%,?
COC(=O)CN1C(=S)N(Cc2ccccc2)C(=O)C1CC(=O)Nc1ccc(Br)cc1 (configuration not stated),-18,?,9,?,1%,16µM*
COc1ccc(CCNC(=O)c2c(Nc3ccccc3C)sc(C(=O)c3ccccc3)c2N)cc1OC,/,/,19,9.2µM*,-4%,?
O=C(CN1CCN(c2ccc(F)cc2)CC1)Nc1ccccc1Br,-16,2,9,?,/,-3%
COc1cc(C2NC(=O)NC(C)=C2C(=O)OCC2CCCO2)cc(OC)c1OC (configuration not stated),-3,3,-3,1%,/,11%
CC1CCC(NC(=O)Cn2c3c(c(-c4ccccc4Cl)cc2=O)CCC3)CC1 (configuration not stated),-16,-77*,-12,13µM*,4%,16µM*
Cc1oc(-c2ccc(Cl)cc2)nc1CN1CCC(C(=O)N2CCc3ccccc3C2)CC1,-10,-70*,-12,18µM*,-4%,23µM*
NNc1nc2c(-c3ccc(F)cc3)nnn2c2ccccc12,-11,14,20,12µM*,/,10µM*
CCN(Cc1ccncc1)Cc1nc(-c2ccc(C(=O)OC)cc2)no1,24,0,14,21µM*,/,?
CO[C@H]1O[C@@H]2O[C@@]3(C)CC[C@H]4[C@H](C)CC[C@@H]([C@H]1C)[C@@]24OO3,/,/,7,1.5µM*,/,2.7µM*
O=C(/C=C/c1ccc(O)c(O)c1)O[C@@H]1C[C@@](OC(=O)/C=C/c2ccc(O)c(O)c2)(C(=O)O)C[C@@H](O)[C@@H]1O,/,/,5,?,/,3%
CCc1cccc(C)c1Nc1c(-c2ccsc2)nc2ncccn12,/,/,1,7.3µM*,-2%,5.8µM*
S=c1nc[nH]c2nc[nH]c12,38,30,13,19µM*!,-1%,?
Cc1[nH]n(C(N)=S)c(=O)c1N=Nc1ccc([N+](=O)[O-])cc1Cl,21,-11,-13,2.9µM*,/,?
Cc1cccn2c(=O)c3cc(C(=O)NCc4ccccc4)c(=N)n(CCOCCO)c3nc12,/,/,-3,26µM*,4%,12µM*
O=C(OCc1cn([C@H]2CN(Cc3cccs3)[C@@H](c3ccc(Cl)cc3)C[C@@H]2O)nn1)c1ccccc1,18,-13,-3,-26%,-2%,?
COc1ccccc1OCCNC(=O)CN1C(=O)NC2(CCCCC2)C1=O,14,8,7,16%,-2%,6%
Cc1nc(N2CCN(C)CC2)c2nnn(Cc3ccccc3)c2n1,/,/,/,?,0%,-18%
Cc1cccc(C)c1-n1ncc(C(=O)N2CCN(c3ccccn3)CC2)c1C1CCN(C(=O)OC(C)(C)C)CC1,/,/,-6,18µM*,4%,?
CCCc1cc(=O)[nH]c(SCC(=O)Nc2c(C)n(C)n(-c3ccccc3)c2=O)n1,3,6,11,11%,/,-2%
COc1ccc(C(=O)Nc2cccc(-c3nc4cccnc4s3)c2C)c(OC)c1,/,/,-10,12µM*,2%,21µM*
O=C(NCC1CC1)c1ccc2c(c1)S(=O)(=O)c1cc(Cl)ccc1C2=O,?,2,6,?,-3%,?
CN(C1=NS(=O)(=O)c2ccccc21)c1ccc(OC(=O)c2ccccc2)cc1,-14,-8,5,?,/,0%
SMILES,IL-1B inflam inh,DRD3 antagonist,DRD3 agonist,TDP1 cell noCPT,ClpP mod,TDP1 cell CPT
CC(=O)Oc1cc2c(c3ccccc13)CCC2=O,-12,-17,-1,?,1%,30%
CC(C)(C)C(=O)N1CCN(c2nc3ccccc3s2)CC1,10,0,5,?,-2%,-23%
N#C/C(=C\C=C\c1ccccc1[N+](=O)[O-])C(=O)NCc1ccccc1,-102*,-26,-5,6.5µM*,/,4.6µM*
CC(/C=C1\SC(=O)N(CC(=O)Nc2ccc(O)cc2)C1=O)=C\c1ccccc1,-76*,29,-3,-24%,-2%,-24%
COc1cc(NC(=O)c2c(-c3ccccc3Cl)noc2C)c2ncccc2c1,11,6,6,16µM*,/,16µM*
Cc1ccccc1OCC(=O)Nc1ccc(N2CCOCC2)cc1N1CCOCC1,-2,8,4,?,0%,?
CCOC(=O)C1CCCN(C(=O)C2CCN(Cc3nc(-c4ccc(Cl)cc4)oc3C)CC2)C1 (configuration not stated),-24,-28,-16,21µM*,-1%,?
COc1ccc(-c2cc(C(=O)N3CCN(c4ccccc4O)CC3)c3ccccc3n2)cc1,?,29,1,?,4%,?
COC(=O)c1ccccc1NS(=O)(=O)c1ccc(NC(C)=O)cc1,-84*,15,3,-16%,/,-3%
CS(=O)(=O)Nc1cccc(-c2ccc3ncnc(N4CCOCC4)c3c2)c1,/,/,/,13µM*,/,4.1µM*
CCCCC[C@H]1CN(Cc2ccccc2)C(=O)[C@@H]1CC(=O)NCc1ccc(OC)cc1,-20,16,9,16µM*,4%,21µM*
COc1ccc(N2CCN(C(=O)c3cc4c(s3)-c3ccccc3OC4)CC2)cc1,-10,11,0,-20%,12%,-3%
O=C(NC1CCCC1)C(c1ccncc1)N(Cc1ccco1)C(=O)c1ccc(-c2ccccc2)[nH]1 (configuration not stated),-105*,-23,-6,16µM*,/,23µM*
c1ccc2nc3c(cc2c1)CCCCCC3,33,0,1,-16%,0%,-12%
CCN(CC)S(=O)(=O)c1ccc(NC(=O)c2ccc(Cl)nc2)cc1,14,-20,-35,23µM*,/,?
